Common to all, as to assay: PBM binding z-score (relative to random genomic background probes); higher = stronger binding; sequences stand for … in GC…GCGATTGACAGCGTAGAATGAAGG
Test [1] relates to FXR:RXRa (NR concentration 270 nM, RXRa partner concentration 90 nM). The gist of the method: (§1)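 On custom Agilent 4×180K arrays, double-stranded probes with 34-nt variable regions carried direct-repeat seeds, single-nucleotide variants, half-site ablations or random human genomic background. Ligand-free nuclear receptor dimers were applied for 1 h, and binding was read with antibodies against each partner (one per run). Binding z-scores come from regression-normalized fluorescence, with the random background probes as reference.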

In test [2] the test system is LXRa:RXRa (NR concentration 270 nM, RXRa partner concentration 90 nM). The gist of the method: as §1
Test [3] has as its system LXRa homodimer (NR concentration 270 nM). The method in brief:
as §1

Test [4] deals with LXRb:RXRa (NR concentration 270 nM, RXRa partner concentration 90 nM). The gist of the method:
as §1

Test [5] relates to LXRb homodimer (NR concentration 270 nM). The gist of the method:
as §1

The test system of test [6] is PPARa:RXRa (NR concentration 270 nM, RXRa partner concentration 90 nM). The gist of the method:
as §1

For test [7], the system named is PPARg:RXRa (NR concentration 180 nM, RXRa partner concentration 90 nM). The method in brief: as §1
Test [8] has as its system PPARg:RXRa 270nM:90nM, anti-RXR (NR concentration 270 nM, RXRa partner concentration 90 nM). The method in brief:
as §1

Test [9] concerns PPARg:RXRa 30nM:10nM, anti-RXR (NR concentration 30 nM, RXRa partner concentration 10 nM). The gist of the method:
as §1

Test [10] deals with PPARg:RXRa 90nM:30nM, anti-RXR (NR concentration 90 nM, RXRa partner concentration 30 nM). The method in brief:
as §1

Test [11] relates to PPARg:RXRa DBDmut IVT, anti-RXR (DBD mutation: RXRa K156A/R161A, NR concentration 270 nM, RXRa partner concentration 90 nM). The method in brief: as §1
Test [12] concerns PPARg:RXRa IVT, anti-PPARg (NR concentration 270 nM, RXRa partner concentration 90 nM). The gist of the method:
as §1

The test system of test [13] is PPARg DBDmut:RXRa IVT, anti-PPARg (DBD mutation: PPARg1 K132A/R137A, NR concentration 270 nM, RXRa partner concentration 90 nM). The method in brief: as §1
Test [14] deals with PPARg DBDmut IVT, anti-PPARg (DBD mutation: PPARg1 K132A/R137A, NR concentration 270 nM). The method in brief: as §1
In test [15] the test system is PPARg homodimer (NR concentration 180 nM). The method in brief:
as §1

Test [16] has as its system PXR:RXRa (NR concentration 270 nM, RXRa partner concentration 90 nM). The gist of the method:
as §1

The subject of test [17] is PXR homodimer (NR concentration 270 nM). The gist of the method:
as §1

In test [18] the test system is RARa:RXR (NR concentration 270 nM, RXRa partner concentration 90 nM). The gist of the method: as §1
Test [19] deals with RARa homodimer (NR concentration 270 nM). The method in brief:
as §1

Test [20] relates to RARb:RXRa (NR concentration 270 nM, RXRa partner concentration 90 nM). The method in brief:
as §1

As for TGATTGAGGTTAAAGATCAGGGAACGTGGCGTCG, the PBM binding z-score in [1] was 3.41; in [2], 2.42; in [3], 0.0848; in [4], 1.85; in [5] it was 0.589; in test [6] it was 4.47. For the same sequence, the PBM binding z-score was determined as 5.23 in test [7]; 5.82 in [8]; 4.22 in test [9]; 5.94 in test [10]; 1.62 in test [11]; 3.15 in test [12]. Moreover, the PBM binding z-score in [13] was 1.39; in test [14] it was 1.52; in test [15], 0.865; in test [16] it was 1.96; in [17], 0.148; in test [18], 2.95. Besides, the PBM binding z-score in [19] is 0.729; in test [20] it was 2.24.
As for ACTATCAGTTGACTTAGGGCAACCGATACGACGC, the PBM binding z-score was 0.0979 in [1]; 0.0623 in test [2]; 0.0822 in test [3]; -0.0416 in [4]; 0.543 in test [5]; 0.113 in test [6]. Further, the PBM binding z-score in test [7] was 0.908; in [8], 0.0453; in test [9], 0.141; in test [10], 0.385; in test [11], -0.371; in [12], 0.386. For the same sequence, the PBM binding z-score in test [13] is 0.456; in [14], 0.545; in [15], 0.231; in [16] it was -0.0461; in [17], 0.241; in test [18], 0.465. Besides, the PBM binding z-score is 0.08 in test [19] and 0.877 in test [20].
In the case of GTACCAACGTGAATAGGTCGTTGATGAGTAGGCG, the PBM binding z-score is -0.282 in [1]; -0.216 in test [2]; -0.491 in test [3]; -0.2 in test [4]; -0.829 in [5]; 0.267 in test [6]. Further, the PBM binding z-score in [7] was 0.588; in test [8], -0.017; in [9], -0.124; in test [10], -0.176; in [11] it was -0.261; in test [12], -0.148. The PBM binding z-score was -0.62 in [13]; -0.461 in test [14]; -0.374 in [15]; -0.0666 in [16]; -0.401 in test [17]; 0.105 in test [18]. Moreover, the PBM binding z-score in test [19] is -0.122; in [20], -0.00783.
AGAACGAGGGCAATTAGTTGATAGCACGGGTGGC: the PBM binding z-score is 0.559 in [1]; 0.389 in test [2]; -0.309 in test [3]; 0.306 in test [4]; -0.23 in test [5]; 1.64 in test [6]. In addition, the PBM binding z-score in [7] was 1.31; in [8], 0.81; in test [9] it was -0.134; in [10] it was 0.104; in test [11], 3.45; in test [12], 2.65. The PBM binding z-score is 0.442 in [13]; -0.255 in test [14]; 0.218 in test [15]; 0.729 in [16]; 1.02 in [17]; 0.412 in test [18]. The PBM binding z-score in test [19] was 0.215; in test [20], 2.06.
Consider CCTACTGGGCCAAAAAGGTCATAGATGCCGATAA, for which the PBM binding z-score was 3.54 in test [1]; 4.14 in test [2]; 2.44 in test [3]; 4.1 in [4]; -0.00458 in test [5]; 5.14 in test [6]. The PBM binding z-score was found to be 3.89 in test [7]; 4.29 in test [8]; 1.84 in test [9]; 3.55 in test [10]; 3.18 in [11]; 4.3 in [12]. The PBM binding z-score was 0.551 in test [13]; -0.44 in [14]; 3.27 in [15]; 4.51 in test [16]; 1.73 in test [17]; 5.33 in test [18]. The figures for the PBM binding z-score in test [19] and in test [20] were 1.49 and 3.98, respectively.
On to TCTGCTAGCTCAACGATGGTCAGCTAATCTGCTA, for which the PBM binding z-score is -0.518 in [1]; -0.557 in test [2]; -0.771 in test [3]; -1 in test [4]; -1.03 in [5]; -0.335 in test [6]. The PBM binding z-score in [7] was -0.32; in test [8], 0.116; in test [9] it was 1.25; in [10], 0.838; in test [11], 0.317; in test [12], -0.338. In addition, the PBM binding z-score in test [13] was -0.717; in test [14] it was -0.143; in [15], -1.44; in test [16], -0.381; in [17], -0.501; in [18] it was -0.407. In addition, the PBM binding z-score in test [19] was -1.12; in test [20], -0.267.

The values above are taken from the supplement of paper PMC6555819.
